# Laboratory results reported in PubChem BioAssay AID1159580 (chemical genetic matrix, 2015).
# The campaign covered roughly 5,500 compounds. About 2,000 (36%) were called active. Inconclusive results (about 18%) are left out. Some of the results follow. A number with no mark means an inactive call. Rule as the data show it: active = normalized growth mostly below about 0.91 (no sharp cut-off); inconclusive = no clear call, values can overlap the other calls; inactive = mostly above about 0.92.
# Assay: chemical genetic growth profiling, strain panel (AID 1159580);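 also: tested at 20 µM; growth read once vehicle control cultures reached saturation at 30 °C; 1 = growth at the plate median or of vehicle wells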
# Details: S. cerevisiae deletion strains, growth OD
smiles,measurement,setting,value
COc1c2c(c(CC=C(C)C)c3oc(=O)c(-c4ccc(O)cc4)c(O)c13)OC(C)(C)C=C2,normalized growth,"locus YJL168C, strain set2, stronger effect = lower value",0.985
same,normalized growth,"locus YJL187C, strain SWE1 (second series), stronger effect = lower value",0.837 (active)
same,normalized growth,"locus YJL187C, strain SWE1, stronger effect = lower value",0.877 (active)
same,normalized growth,"locus YKL009W, strain mrt4, stronger effect = lower value",0.925
same,normalized growth,"locus YKL068W, stronger effect = lower value",0.982
same,normalized growth,"locus YKL085W, strain MDH1 (second series), stronger effect = lower value",0.909 (active)
same,normalized growth,"locus YKL085W, strain MDH1, stronger effect = lower value",0.909 (active)
same,normalized growth,"locus YKL160W, strain elf1, stronger effect = lower value",0.95
same,normalized growth,"locus YKL190W, strain CNB1, stronger effect = lower value",0.851 (active)
same,normalized growth,"locus YKR001C, strain vps1, stronger effect = lower value",0.381 (active)
same,normalized growth,"locus YKR026C, strain gcn3, stronger effect = lower value",0.971
same,normalized growth,"locus YKR091W, strain srl3, stronger effect = lower value",0.991
same,normalized growth,"locus YLL001W, strain dnm1, stronger effect = lower value",0.848 (active)
same,normalized growth,"locus YLL026W, stronger effect = lower value",0.848 (active)
same,normalized growth,"locus YLL041C, strain sdh2, stronger effect = lower value",0.984
same,normalized growth,"locus YLR027C, strain aat2, stronger effect = lower value",0.72 (active)
same,normalized growth,"locus YLR039C, strain RIC1, stronger effect = lower value",0.444 (active)
same,normalized growth,"locus YLR058C, strain SHM2, stronger effect = lower value",0.782 (active)
same,normalized growth,"locus YLR102C, strain apc9, stronger effect = lower value",0.847 (active)
same,normalized growth,"locus YLR221C, strain rsa3, stronger effect = lower value",0.674 (active)
same,normalized growth,"locus YLR258W, strain gsy2, stronger effect = lower value",0.824 (active)
same,normalized growth,"locus YLR262C, strain YPT6 (second series), stronger effect = lower value",0.584 (active)
same,normalized growth,"locus YLR268W, strain sec22, stronger effect = lower value",0.693 (active)
same,normalized growth,"locus YLR320W, strain mms22, stronger effect = lower value",0.65 (active)
same,normalized growth,"locus YLR342W, strain FKS1 (second series), stronger effect = lower value",0.812
same,normalized growth,"locus YLR342W, strain FKS1, stronger effect = lower value",0.907 (active)
same,normalized growth,"locus YLR357W, strain rsc2, stronger effect = lower value",1.01
same,normalized growth,"locus YLR370C, strain arc18, stronger effect = lower value",0.965
same,normalized growth,"locus YLR371W, strain rom2, stronger effect = lower value",0.519 (active)
same,normalized growth,"locus YLR384C, strain iki3, stronger effect = lower value",1
same,normalized growth,"locus YLR418C, strain cdc73, stronger effect = lower value",0.214 (active)
same,normalized growth,"locus YML016C, strain PPZ1, stronger effect = lower value",0.904 (active)
same,normalized growth,"locus YML032C, strain rad52, stronger effect = lower value",0.63 (active)
same,normalized growth,"locus YML120C, strain ndi1, stronger effect = lower value",0.467 (active)
same,normalized growth,"locus YML124C, strain tub3, stronger effect = lower value",0.858 (active)
same,normalized growth,"locus YMR058W, strain fet3, stronger effect = lower value",0.834 (active)
same,normalized growth,"locus YMR078C, strain ctf18, stronger effect = lower value",0.537 (active)
same,normalized growth,"locus YMR125W, strain sto1, stronger effect = lower value",0.866 (active)
same,normalized growth,"locus YMR129W, stronger effect = lower value",0.915 (active)
same,normalized growth,"locus YMR205C, strain PFK2, stronger effect = lower value",0.664 (active)
same,normalized growth,"locus YMR223W, strain ubp8, stronger effect = lower value",0.792 (active)
same,normalized growth,"locus YMR231W, strain pep5, stronger effect = lower value",0.999
same,normalized growth,"locus YMR263W, strain SAP30, stronger effect = lower value",0.866 (active)
same,normalized growth,"locus YMR307W, strain GAS1, stronger effect = lower value",0.48 (active)
same,normalized growth,"locus YNL067W, strain RPL9B, stronger effect = lower value",0.938
same,normalized growth,"locus YNL071W, strain lat1, stronger effect = lower value",0.484 (active)
same,normalized growth,"locus YNL128W, strain TEP1, stronger effect = lower value",0.906
same,normalized growth,"locus YNL209W, strain ssb2, stronger effect = lower value",0.935
same,normalized growth,"locus YNL233W, strain BNI4, stronger effect = lower value",0.635 (active)
same,normalized growth,"locus YNL248C, strain rpa49, stronger effect = lower value",0.973
same,normalized growth,"locus YNL250W, strain rad50, stronger effect = lower value",1.05
same,normalized growth,"locus YNL271C, strain bni1, stronger effect = lower value",0.976
same,normalized growth,"locus YNL298W, strain CLA4, stronger effect = lower value",0.95
same,normalized growth,"locus YNL307C, strain MCK1, stronger effect = lower value",0.24 (active)
same,normalized growth,"locus YNL322C, strain KRE1 (second series), stronger effect = lower value",1.03
same,normalized growth,"locus YNL322C, strain KRE1, stronger effect = lower value",0.88 (active)
same,normalized growth,"locus YNR049C, strain mso1, stronger effect = lower value",0.987
same,normalized growth,"locus YNR052C, strain pop2, stronger effect = lower value",0.546 (active)
same,normalized growth,"locus YOL012C, strain htz1",0.365
same,normalized growth,"locus YOL147C, strain pex11, stronger effect = lower value",0.481 (active)
same,normalized growth,"locus YOR001W, strain rrp6, stronger effect = lower value",0.797 (active)
same,normalized growth,"locus YOR061W, strain CKA2, stronger effect = lower value",0.939
same,normalized growth,"locus YOR069W, strain VPS5, stronger effect = lower value",0.896 (active)
same,normalized growth,"locus YOR070C, strain gyp1, stronger effect = lower value",0.793 (active)
same,normalized growth,"locus YOR080W, strain dia2, stronger effect = lower value",0.946
same,normalized growth,"locus YOR083W, strain WHI5, stronger effect = lower value",0.876 (active)
same,normalized growth,"locus YOR106W, strain vam3, stronger effect = lower value",0.883
same,normalized growth,"locus YOR136W, strain idh2, stronger effect = lower value",0.867 (active)
same,normalized growth,"locus YOR144C, strain elg1, stronger effect = lower value",0.592 (active)
same,normalized growth,"locus YOR184W, strain ser1, stronger effect = lower value",0.217 (active)
same,normalized growth,"locus YOR265W, strain rbl2, stronger effect = lower value",0.919 (active)
same,normalized growth,"locus YOR270C, strain vph1, stronger effect = lower value",0.549 (active)
same,normalized growth,"locus YOR290C, strain snf2, stronger effect = lower value",0.631 (active)
same,normalized growth,"locus YOR316C, strain cot1, stronger effect = lower value",0.924
same,normalized growth,"locus YPL051W, strain arl3, stronger effect = lower value",0.787 (active)
same,normalized growth,"locus YPL078C, strain atp4, stronger effect = lower value",0.802 (active)
same,normalized growth,"locus YPL106C, strain sse1, stronger effect = lower value",0.913
same,normalized growth,"locus YPL240C, strain hsp82, stronger effect = lower value",0.853 (active)
same,normalized growth,"locus YPR119W, strain clb2, stronger effect = lower value",0.735 (active)
same,normalized growth,"locus YPR141C, strain kar3, stronger effect = lower value",0.977
same,normalized growth,"locus YPR163C, strain tif3, stronger effect = lower value",0.463 (active)
same,normalized growth,"locus YPR167C, strain met16, stronger effect = lower value",0.751 (active)
same,normalized growth,"strain wtn01, stronger effect = lower value",0.747 (active)
